Measurements published in PubChem BioAssay AID1903 (Southern Research Specialized Biocontainment Screening …, 2009).
The whole screen tested about 310,000 compounds, of which about 1,200 (0.39%) were called active. No rule for the calls is given here. The list is a sample of the results. Entries with a potency or affinity are not part of this list.

target: Large T antigen (Simian virus 40) (UniProt P03070); assay: SV40 large T antigen inhibitors, biochemical (AID 1903); conditions: SV40 large T antigen ATPase/helicase inhibition assay; at 20 µM; hits give high values
Sequence (P03070 whole entry, looked up): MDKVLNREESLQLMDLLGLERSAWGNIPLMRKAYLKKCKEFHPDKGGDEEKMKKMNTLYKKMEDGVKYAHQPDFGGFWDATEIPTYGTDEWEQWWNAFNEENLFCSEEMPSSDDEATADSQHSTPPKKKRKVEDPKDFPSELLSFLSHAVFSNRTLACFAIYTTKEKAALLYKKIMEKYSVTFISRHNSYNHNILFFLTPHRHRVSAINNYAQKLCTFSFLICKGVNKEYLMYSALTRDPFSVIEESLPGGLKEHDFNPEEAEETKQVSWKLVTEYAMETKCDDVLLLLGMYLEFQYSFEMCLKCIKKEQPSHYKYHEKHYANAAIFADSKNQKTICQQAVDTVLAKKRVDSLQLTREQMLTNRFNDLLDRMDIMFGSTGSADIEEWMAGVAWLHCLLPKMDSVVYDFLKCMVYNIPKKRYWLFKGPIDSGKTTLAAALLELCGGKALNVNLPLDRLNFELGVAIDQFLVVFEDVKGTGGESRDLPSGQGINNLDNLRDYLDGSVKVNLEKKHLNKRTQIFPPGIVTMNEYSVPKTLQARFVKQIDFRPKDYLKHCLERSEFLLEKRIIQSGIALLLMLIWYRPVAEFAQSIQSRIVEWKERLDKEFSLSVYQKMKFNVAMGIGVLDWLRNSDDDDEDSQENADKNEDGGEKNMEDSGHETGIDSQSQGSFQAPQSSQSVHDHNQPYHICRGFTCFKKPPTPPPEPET

inhibition, inactive:
Cc1cc(NS(=O)(=O)c2cccs2)no1 -2.38%, CC(=O)Nc1cccc(NC(=O)CSc2ncc(C(=O)Nc3ccccc3)c(=O)n2C)c1 19.6%, Fc1ccccc1COc1ccc(Br)cc1CNCC1CCCO1 (stereo unspecified) 4.34%, Cc1cccc(N2C(=O)c3ccccc3C2=O)n1 4.5%, Cc1cccc(N2C(=O)c3ccc(Br)cc3C2=O)n1 8.73%, Cc1csc(NC(=O)c2cc(=O)[nH]c3ccccc23)n1 5.64%, CN(C)S(=O)(=O)c1ccc(Cl)c(NC(=O)CN2CCNC(=O)C2)c1 5.76%, Cc1ccc(C)c(NC(=O)C(Sc2nc3ccccc3c(=O)n2CC(C)C)c2ccccc2)c1 (stereo unspecified) 4.6%, COc1ccc(C)cc1CN1C(=O)c2ccccc2C1=O 2.66%, COc1ccc(C=O)cc1CN1C(=O)c2ccccc2C1=O 0.06%, COc1ccc(CN2CC(C(=O)N3CCOCC3)CC2=O)cc1 (stereo unspecified) 13.7%, Cc1c(NC(=O)c2ccc(-c3ccc([N+](=O)[O-])cc3Cl)o2)c(=O)n(-c2ccccc2)n1C 7.53%, CCS(=O)(=O)C1=NN2C(=N)/C(=C\c3ccc(SCc4ccco4)o3)C(=O)N=C2S1 59.6%, CCC1=NN2C(=N)/C(=C\c3ccc(SCc4ccco4)o3)C(=O)N=C2S1 0.38%, N=C1/C(=C\c2ccc(SCc3ccccc3)o2)C(=O)N=C2SC=NN12 -0.34%, O=C1NC(=S)S/C1=C/c1ccc(OC(=O)c2ccco2)cc1 12%, CC1=NN2C(=N)/C(=C\c3ccc(SCc4ccccc4)o3)C(=O)N=C2S1 15.7%, O=C(O)CN1C(=O)/C(=C/c2ccc(SCc3ccccc3)o2)SC1=S 12.4%, Cc1ccc(-c2nnc(SC(C)C(=O)NCC3CCCO3)nc2-c2ccc(C)cc2)cc1 (stereo unspecified) 7.01%, Cn1c(=O)n(CCOc2ccc(Cl)cc2Cl)c2ccccc21 24.1%, O=C(COC(=O)c1ccccc1Oc1ccccc1)NC1CCS(=O)(=O)C1 (stereo unspecified) 2.91%, COc1ccc(C2c3sc(=O)[nH]c3SCC2C(N)=O)cc1 (stereo unspecified) 12.6%, CCCCOP(=O)(c1ccc(N(C)C)cc1)C(O)c1ccccc1F (stereo unspecified) 0.81%, O=C(CN(C(=O)CCC(=O)Nc1ccccn1)c1cccc(F)c1)NCc1ccc2c(c1)OCO2 5.37%, CCCNC(=O)N[C@@H](CCSC)C(=O)OC 1.19%, N#C/C(=C\c1ccccc1Cl)C(=O)NC(=O)Oc1ccccc1 23.3%, CCCCCc1nc2c(c(=O)c3ccccc3n2C)c(=O)n1Cc1ccc(OC)cc1 6.54%, c1ccc(-n2cc(CN3CCCC(CN4CCCC4)C3)c(-c3ccc4c(c3)OCO4)n2)cc1 (stereo unspecified) 0.36%, CC(=O)c1cccc(NC(=O)CCNC(=O)c2ccccc2Cl)c1 7.59%, O=C(N/N=C(\c1ccccc1)c1cccnc1)c1ccc(O)cc1 14.2%, O=C(N/N=C(\c1ccccc1)c1cccnc1)c1cccc(F)c1 8.05%, CCOC(=O)C1CCCN(C(=O)c2cn(CC)c3ccc(S(=O)(=O)N(C)C)cc3c2=O)C1 (stereo unspecified) 12.6%, Cc1c(Cl)cccc1NC(=O)Cn1cnc(S(=O)(=O)N2CCCC2)c1 12.7%, CC(NC(=S)Nc1ccc(Cl)cc1)C(c1ccccc1)N1CCOCC1 (stereo unspecified) 8.17%, COc1ccc2sc(C)[n+](C)c2c1 11.2%, CC[n+]1c(C)sc2cc(OC)ccc21 8.13%, Cn1c(SCC(=O)Nc2ccc3c(c2)OCCO3)nnc1-c1cccnc1 -0.17%, COc1ccccc1N1CCN(/N=C/c2cccc(O)c2)CC1 7.2%, COc1ccc(/C=N/N2CCN(c3ccccc3OC)CC2)cc1OC 6.87%, Fc1ccc(C2=Nn3c(nnc3-c3ccco3)SC2)cc1 9.39%, c1ccc(C2=Nn3c(nnc3-c3ccco3)SC2)cc1 10.2%, CN1N=C(C(=O)N2CCCC(C(=O)c3cccc(C(F)(F)F)c3)C2)CCC1=O (stereo unspecified) 2.73%, CCOc1ccccc1/C=N/n1c(COc2ccccc2)n[nH]c1=S 14.8%, CCN(CC)c1ccc(/C=c2\sc3nc4ccccc4n3c2=O)c(O)c1 11.3%, O=c1/c(=C/c2ccc(O)c([N+](=O)[O-])c2)sc2nc3ccccc3n12 9.09%, O=C(O)COCC(=O)Nc1ccc(-n2cnnn2)cc1 3.06%, C/C(=N\NC(=O)c1cccc(N/N=C(\C)c2ccc([N+](=O)[O-])cc2)c1)c1ccc([N+](=O)[O-])cc1 7.03%, C/C(=N\NC(=O)Cn1cc([N+](=O)[O-])cn1)c1ccco1 -0.91%, C/C(=N\NC(=O)Cn1nc(C)c([N+](=O)[O-])c1C)c1ccc(O)cc1 34.5%, C/C(=N\NC(=O)c1ccc([N+](=O)[O-])cc1)c1cccc([N+](=O)[O-])c1 6.04%, CC1(C)C2CCC(C2)C1(C)NC(=O)CNCc1cccs1 (stereo unspecified) 5.5%, Cc1cccc(CS(=O)(=O)Cc2ccc(C(=O)NC(C)c3ccccc3)o2)c1 (stereo unspecified) 2.72%, Cc1onc(-c2ccccc2)c1C(=O)Nc1ccc(S(=O)(=O)N2CCCC2)cc1 4.98%, N#C/C(=C\c1cccc(O)c1)C(=O)N1CCCCC1 13.5%, COc1ccc(C=C(C(C)=O)C(C)=O)cc1OC 16.2%, COc1cc(/C=C/C(=O)CC(=O)/C=C/c2ccc(O)c(OC)c2)ccc1O 17.5%, N#C/C(=C\c1ccc(O)c(Br)c1)C(=O)N1CCCCC1 9.59%, CC(=O)C1C(c2ccncc2)NC(=O)NC1(O)C(F)(F)F (stereo unspecified) 18.7%, Cn1/c(=N/NC(=O)c2ccccc2Br)sc2ccccc21 5.44%, CCOCCn1c(=NC(=O)CSCC(=O)Nc2cc(C)on2)sc2cc(OC)ccc21 -3.67%, Cc1ccc(S(=O)(=O)N(C)CC(=O)N2CCOCC2)cc1 0.93%, OCCN(C=NC1=NN(c2cccc(C(F)(F)F)c2)CC1)CCO 29.5%, CCN(C=NC1=NN(c2cccc(C(F)(F)F)c2)CC1)CC 22.2%, O=C(N/N=C/c1ccc2c(c1)OCO2)c1ccccn1 9.83%, Cc1ccc(S(=O)(=O)c2nc(-c3ccccc3Cl)oc2N(C)C)cc1 -3.31%, O=C(CCc1c[nH]c2ccccc12)OCC(=O)N1CCN(S(=O)(=O)c2ccccc2)CC1 10.9%, COc1cnc(-c2ccccn2)nc1Oc1ccccc1Cl 5.1%, COc1cnc(-c2ccccn2)nc1Oc1ccc(Cl)cc1 11.2%, Cc1c(C(=O)N2CCOCC2)c(S(=O)(=O)Nc2cccc(C#N)c2)c(C)n1C 5.47%, CCOc1cc(CNc2ccc(N3CCCC3)cc2)cc(Cl)c1OC 12.8%, CCOc1c(Cl)cc(CNc2ccc(N3CCCC3)cc2)cc1OC 21.6%, COc1cc(CNc2ccc(N3CCN(C(C)=O)CC3)cc2)ccc1OCc1ccc(F)cc1 19.5%, COc1cc(CNc2ccc(N3CCOCC3)cc2)cc(Br)c1OC 29.9%, CCOc1cc(C(=O)Nc2ccc(N3CCN(C(C)=O)CC3)cc2)cc(OCC)c1OCC -4.85%, CCOc1cc(CNc2ccc(N3CCOCC3)cc2)cc(Br)c1OCC 36.3%, COc1ccc(N(CC(=O)O)S(=O)(=O)c2cccnc2)cc1 9.79%, Cn1cnc(S(=O)(=O)N2CCN(C(c3ccc(F)cc3)c3ccc(F)cc3)CC2)c1 11.7%, COC(=O)c1ccc(C(=O)N2CCCC(Nc3ccc(F)c(F)c3)C2)cc1 (stereo unspecified) 13.5%, COc1cccc(NC(=S)NN=C2CCC(C(C)(C)C)CC2)c1 (stereo unspecified) 4.61%, COc1cc(/C=C(\C#N)C(=O)c2c[nH]c3ccccc23)cc(OC)c1O 24.5%, N#C/C(=C\c1cccc(Cl)c1)C(=O)c1ccccc1 45.6%, N#C/C(=C/c1ccc(O)c(O)c1)C(=O)NCc1ccc(Cl)cc1 35%, CCOC(=O)/C(C#N)=C\c1ccc(O)c(OC)c1 36.3%, O=S(=O)(c1ccc2oc3ccc(S(=O)(=O)N4CCCCC4)cc3c2c1)N1CCCCC1 -0.2%, CC1CCC(NC(=O)CNC(=O)Cc2cccc3ccccc23)CC1 (stereo unspecified) -1.39%, O=C1C2C3C=CC(C3)C2C(=O)N1CNc1ccc(O)cc1 (stereo unspecified) 37.4%, Cc1ccc(NCN2C(=O)C3C4C=CC(C4)C3C2=O)cc1 (stereo unspecified) 5.54%, CCN(CC)C(=O)COc1ccc2c(-c3ccc(OC)cc3)cc(=O)oc2c1 11.6%, Oc1cccc(/C=N/Nc2cc(N3CCOCC3)nc(N3CCOCC3)n2)c1 -5.16%, Oc1ccc(/C=N/Nc2cc(N3CCCC3)nc(N3CCCC3)n2)cc1O 42%, COc1cc(/C=C2\SC(=S)N(NS(=O)(=O)c3ccc(C)cc3)C2=O)cc(OC)c1OC 20.8%, CCOc1ccc(/C=C2\SC(=S)N(NS(=O)(=O)c3ccc(C)cc3)C2=O)cc1OC 31.2%, COc1cc(/C=C2\SC(=S)N(NC(=O)c3ccncc3)C2=O)ccc1O 31.8%, CCOc1cc(/C=C2\SC(=S)N(NS(=O)(=O)c3ccccc3)C2=O)ccc1O 38.4%, COc1cc(/C=C2\SC(=S)N(NS(=O)(=O)c3ccccc3)C2=O)cc(OC)c1OC 11.2%, CCOc1cc(/C=C2\SC(=S)N(NC(=O)c3cccnc3)C2=O)ccc1O 33.1%
